LmPK inh = qHTS Assay for Inhibitors of Leishmania Mexicana Pyruvate Kinase (LmPK) | Q27686 | hit rate 0.37% among 290,000 | purified LmPK, Kinase-Glo ATP luminescence, 1 h | Potency, µM (top dose mostly 57.5 µM), actives largely listed as inhibitors
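Purified LmPK (0.1 nM) converted ADP (0.1 mM) to ATP with PEP (0.5 mM) in imidazole buffer pH 7.2 with KCl and MgCl2, 1 h at room temperature. ATP was read by Kinase-Glo luminescence; data normalized to uninhibited and no-enzyme controls.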
Shiga inhibitor = A qHTS for Small Molecule Inhibitors of Shiga Toxin. Vero cells, Shiga toxin protein synthesis inhibition reporter. inhibition, % at 38.7 µM. hit rate 9.2% among 290,000. AID 2315, 2010; in the data active = inhibition mostly above about 28%, no sharp cut-off; inactive = mostly below about 43%
TbPYK inhibitor = qHTS of Trypanosoma Brucei Inhibitors | pyruvate kinase (Trypanosoma brucei), Q57TT1 | TbPYK enzyme, Kinase-Glo Plus ATP luminescence, 45 min | Potency, µM (highest dose often 76.8 µM), usual class: inhibitors | hit rate 0.12% among 410,000 | AID 624173, 2012; note: nearly all actives have a fitted effect of over 50% in size
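ADP (130 uM final) triggers the TbPYK reaction after compound addition; incubation is 45 min at room temperature. Kinase-Glo Plus is then added and luminescence imaged. Normalized data are fitted to concentration-effect curves.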
CHX counter = Cycloheximide Counterscreen for Small Molecule Inhibitors of Shiga Toxin; cell reporter, cycloheximide protein synthesis inhibition counterscreen; max response, %; hit rate 12% among 300,000; AID 2314, 2010; in the data active = max response mostly above about 13%, no sharp cut-off; inactive = mostly below about 14%; note: read at 38.3 µM for the half of the compounds with a filed dose
Giardia FBPA inh = qHTS Assay for Inhibitors of Fructose-1,6-bisphosphate Aldolase from Giardia Lamblia. hit rate 0.71% among 290,000. Potency, µM (titrated, usually from 59.6 µM), hits mostly inhibitors. A8B2U2. purified Giardia FBPA; note: nearly all actives have a fitted effect of over 55% in size
Target sequence (A8B2U2 whole entry, looked up): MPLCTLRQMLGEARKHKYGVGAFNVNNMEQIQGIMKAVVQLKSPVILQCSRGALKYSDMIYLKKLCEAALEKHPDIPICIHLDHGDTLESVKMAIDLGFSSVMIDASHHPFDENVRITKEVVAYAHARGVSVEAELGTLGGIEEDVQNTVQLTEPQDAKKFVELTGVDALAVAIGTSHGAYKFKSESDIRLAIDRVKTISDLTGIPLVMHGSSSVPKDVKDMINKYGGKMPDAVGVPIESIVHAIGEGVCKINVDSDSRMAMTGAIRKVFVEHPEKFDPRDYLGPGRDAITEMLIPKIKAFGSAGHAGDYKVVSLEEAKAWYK
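Giardia FBPA (40 nM reagent) was preincubated 10 min at RT with compound (up to 57.5 uM final), then substrate plus GAPDH/TPI/NAD/arsenate coupling system with diaphorase/resazurin was added; resorufin fluorescence (525/598 nm) was read after 20 min.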
Sm TGR inh = qHTS Assay for the Inhibitors of Schistosoma Mansoni Peroxiredoxins; hit rate 3% among 360,000; Schistosoma mansoni thioredoxin glutathione reductase (TGR), Q962Y6; Potency, µM (doses to about 114 µM), most hits filed as inhibitors; AID 485364, 2010; purified TGR, DTNB reduction, TNB absorbance 405 nm; note: nearly all actives have a fitted effect of over 60% in size
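TGR 20 nM + NADPH 100 uM (dispensed conc.), cpd preinc 15 min RT; start with NADPH (500 uM addition) then DTNB (15 mM addition). Kinetic TNB absorbance, 405 nm filter. Four-parameter Hill fit across titration.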
Numbers stand for hits; - = inactive; ? = inconclusive; . = no result shown; [ ] = another dose, or the depositor's remark. The full list was thinned out, with hits kept by preference. Unless noted, calls come from the whole dose curve; as a rule, active = well fitted curve in the direction sought with a large enough effect; inconclusive = small, poorly fitted or top-dose-only effect, or another doubt; inactive = no such curve, though single readings can be large; an effect the other way counts as inactive or inconclusive.

SMILES	LmPK inh	Shiga inhibitor	TbPYK inhibitor	CHX counter	Giardia FBPA inh	Sm TGR inh
COc1ccccc1CNC(=O)c1ccc2c(c1)N(Cc1cc(C)ccc1C)C(=O)c1ccccc1S2	.	.	-	.	.	-
COc1ccc(NC(=O)Cn2cnc3ccc(S(=O)(=O)N4CCC(C)CC4)cc3c2=O)cc1Cl	.	.	-	.	.	-
COc1ccc(C(=O)OCC(=O)c2ccc(F)cc2)cc1OC	.	.	-	.	.	.
COc1cc(C(=O)Nc2ccc(S(=O)(=O)Nc3nccc(C)n3)cc2)c([N+](=O)[O-])cc1OC	-	-	-	-	-	-
COC(=O)c1ccc(NC(=O)CC2C(=O)N(c3cccc(OC)c3)C(=O)N2Cc2cccc(OC)c2)cc1 (stereo not drawn)	.	.	-	.	.	-
O=C(NC1CCCC1)c1cccc(Oc2ccccc2)c1	-	78	-	23	-	-
Nc1nc(-c2ccc(-n3nncc3-c3ccco3)cc2)cs1	-	-	-	-	-	-
CN1CCN(S(=O)(=O)c2ccc(Sc3nnnn3-c3ccccc3)c([N+](=O)[O-])c2)CC1	-	-	-	-	-	7.1µM
O=C1C2C3C=CC(CC3)C2C(=O)N1/N=C/c1c[nH]c2ccccc12 (stereo not drawn)	-	125	-	52	-	-
CCOC(=O)c1c(C)nc2c3ccccc3ccn12	-	37	-	32	-	-
CC(C)=CCC/C(C)=C/CO/N=C1/C[C@@H](O)[C@@H](O)[C@@H]2[C@H]3C(=O)N(c4ccc(F)cc4F)C(=O)[C@@H]3CC[C@@H]12	.	.	.	.	-[12.9 µM]	.
COc1ccc(-c2cc(C(=O)Nc3c(F)cc(F)cc3Br)no2)cc1	-	67.3	-	15.6	-	-
O=C(/C=C/c1ccco1)NCc1ccc(F)cc1	-	-	?	19	-	3.2µM
COc1ccc(/C=C/c2nc3ccccc3n2C)cc1	17.8µM	-	?	-	?	?
Cc1ccc(CNC(=S)Nc2ccc(C)c([N+](=O)[O-])c2)cc1	-	-	-	-	-	-
O=C(CN(C(=O)CCC(=O)Nc1ccccn1)c1ccc2c(c1)OCCO2)NCCc1ccccc1	-	-	-	11.6	-	-
COc1cccc(C2C=C(Nc3ccccc3)C(=O)N2c2ccccc2)c1 (stereo not drawn)	-	18.9	-	27.1	-	-
Cc1nn(CC(=O)N2CCN(c3ccccc3F)CC2)c(=O)c2cccn12	.	.	-	.	.	-
O=C(NNC(=O)C1CC2CCC1C2)c1sc2ccccc2c1Cl (stereo not drawn)	-	85	-	54	-	-
O=C(Nc1ccc(F)c(F)c1)c1cc(S(=O)(=O)NCc2ccc3c(c2)OCO3)ccc1F	.	.	-	.	.	-
Cc1ccnc(NC(=O)c2cccc3ccccc23)c1	-	76.7	-	49.2	.	-
C[C@H](CN1CCCC1)C(=O)c1ccc(C(F)(F)F)cc1	.	.	-	.	.	.
CCCc1c(C(=O)NNc2cccc(Cl)c2)cnn1-c1ccccc1	-	-	-	-	-	-
CC(C)CC(C(=O)O)N1C(=O)C2C3C=CC(C2C1=O)C1C(=O)N(C(CC(C)C)C(=O)O)C(=O)C31 (stereo not drawn)	-	-	-	-	.	-
CC1CCC(NC(=O)c2ccc3nc[nH]c3c2)CC1 (stereo not drawn)	-	47	-	41	-	-
SMILES	LmPK inh	Shiga inhibitor	TbPYK inhibitor	CHX counter	Giardia FBPA inh	Sm TGR inh
Cc1ccc(CNC(=O)C(C(C)C)N2Cc3ccccc3C2=O)cc1 (stereo not drawn)	.	.	-	.	.	-
COc1ccc(NC(=O)C(NS(=O)(=O)c2cccc3nsnc23)c2ccccc2)cc1 (stereo not drawn)	.	.	-	.	.	-
CCOC(=O)c1cc2sc(C)cc2n1CC(=O)Nc1ccc2c(c1)OCCO2	-	-	-	11.9	-	-
O=C(/C=C/c1c(F)cccc1Cl)Nc1nc2ccccc2[nH]1	-	81	-	36	-	-
NC(=O)C1CCN(C(=S)NCCc2ccccc2)CC1	-	-	-	18	-	-
Cn1cccc1CC(=O)N/N=C\c1ccccc1	-	-	-	-	-	-
CCOC(=O)/C=C/C(=O)Nc1ccc(S(=O)(=O)N(C)c2ccccc2)cc1	-	-	-	-	-	40µM
O=C(COC(=O)c1ccco1)c1ccccc1	-	111.5	-	47.8	-	-
COc1cc(/C=N/Nc2snc(SC)c2C#N)ccc1O	-	-	-	27	-	-
COC(=O)c1ccc(-c2ncc[nH]2)cc1	-	-	-	24	-	.
CS(=O)(=O)c1ccc(NC(=O)CCN2C(=O)C3CC=CCC3C2=O)cc1 (stereo not drawn)	.	.	-	.	.	-
CO[C@@]1(NC(=O)C2SC(=C(C(N)=O)C(=O)O)S2)C(=O)N2C(C(=O)O)=C(CSc3nnnn3C)CS[C@@H]21 (stereo partly drawn)	.	.	-	.	.	39.8µM
O=C(N/N=C/c1ccncc1)c1sc2ccccc2c1Cl	-	-	-	-	.	-
CN1CCN(C(=O)c2cc(COc3c(F)cccc3F)on2)CC1c1ccccc1 (stereo not drawn)	-	-	-	-	-	4µM
CCOC(=O)c1c(C)oc(NC(=O)CCl)c1C(=O)OCC	-	-	-	-	-	14µM
CCOc1ccc(C(C)NC(=S)NCc2ccc(F)cc2)cc1 (stereo not drawn)	-	-	-	-	-	-
COc1ccc(C(=O)O/N=C(/c2cccs2)C(C)(C)C)cc1	-	-	-	-	-	-
COC(=O)c1ccc(-c2ccc(/C=N/NC(=O)CC3(C)OCCCO3)o2)cc1	-	43	-	36	-	-
CCOC(=O)c1c(NC(=O)CSc2cn(CCNC(=O)c3c(F)cccc3F)c3ccccc23)sc2c1CCC2	.	.	-	.	.	-
CCc1ccc(-c2nnn(CCC#N)n2)cc1	-	40	-	29	-	-
Nc1nnc(-c2ccc(Cl)cc2Cl)s1	-	57.7	-	23.2	-	-
O=C(NCCc1csc(-c2cccnc2)n1)c1ccc(Br)o1	-	-	-	-	-	28µM
O=C(CN1CCN(c2ccc(O)cc2)CC1)Nc1ccccc1C(=O)NCCc1ccccc1	.	.	28µM	.	.	40µM
Cc1ccc2nc(C(C)O)[nH]c2c1 (stereo not drawn)	-	-	-	-	.	-
CC(C)c1ccc(OCC(=O)N(Cc2cccs2)C2CCS(=O)(=O)C2)cc1 (stereo not drawn)	.	.	-	.	.	-
SMILES	LmPK inh	Shiga inhibitor	TbPYK inhibitor	CHX counter	Giardia FBPA inh	Sm TGR inh
Cc1ccc(NC(=O)Cn2c(=O)n(CCC(=O)N3CCc4ccccc4C3)c(=O)c3ccccc32)c(C)c1	.	.	-	.	.	-
COc1cccc(CNC(=O)C2Cc3cc(S(=O)(=O)N4CCCCCC4)ccc3N2C(C)=O)c1 (stereo not drawn)	.	.	-	.	.	-
COc1ccc(-c2cc3cccc(OC)c3oc2=O)cc1	-	63.8	-	27.7	-	-
CCC(=O)Nc1ccc(C(=O)OCc2ccccc2)cc1	-	77	-	39	-	-
O=C(CSc1nnc(-c2ccc3c(c2)OCO3)o1)Nc1ncc(Cl)cc1Cl	-	31	-	19	-	-
Cc1ccccc1N1CCN(S(=O)(=O)CC23CCC(CC2NC(=O)C(N)CCS(C)(=O)=O)C3(C)C)CC1 (stereo not drawn)	.	-	.	-	-	.
CCN(CC)CCOC(=O)c1ccc(N/C=C(/C#N)c2nc(-c3ccc4c(c3)OCO4)cs2)cc1	-	-	-	30.8	-	-
